A selection: hits, their analogues and other compounds. The true share with any hit is near 3.2%.
CRFBP-R2 agonist – CRF-BP/CRF-R2 complex agonism; HEK293 CRF-R2/CRF-BP, calcium dye fluorescence (FLIPR); percent of saturating CRF peptide response; activation, % at 13.2 µM; 350,000 tested, 0.46% active; AID 588473;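 active means activation of at least 50%, plus an integration ratio under a set limit after plate pattern correction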
aDG glyco up – alpha-DG glycosylation activation; Pro5-aDG cells, alpha-DG glycosylation AlphaScreen (IIH6); 0% Pro5, 100% B10-LARGE cell signal; activation, % at 10 µM; 360,000 tested, 0.22% active;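 active means activation of at least 8% versus controls, or a plate z-score of at least 8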;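 further: Pro5 are CHO cells carrying HIG-tagged alpha-DG that lacks glycosylation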
H9c2 protect – myocardial damage modulation in H9c2 cells. H9c2 cardiomyocytes, H2O2 injury protection, ATPLite, 2 h. protection from H2O2 cell death, % at 20 µM. 360,000 tested, 0.63% active;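 active means compounds giving at least 50% protection of heart cells from peroxide-induced death in the single-dose screen, raw or plate-pattern-corrected value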
CRFR2-BP antag – antagonists of CRF-binding protein/CRF-R2 receptor complex | HEK293 CRF-R2/CRF-BP, CRF-induced calcium fluorescence | inhibition, % at 11.8 µM | 350,000 tested, 0.59% active;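 active means inhibition of the ligand-induced calcium signal above about 50% at the single tested concentration, limit read from the data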
PfG6PD inh – PfG6PD (Plasmodium falciparum) enzyme inhibition; PfGluPho enzyme, NADPH resazurin-diaphorase fluorescence; inhibition, % at 20 µM; AID 504690; 350,000 tested, 0.78% active;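 active means inhibition reaching at least a set limit at 20 µM in the primary screen, cut at about 59% in these data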
FAS-TE inh – inhibitors of human fatty acid synthase thioesterase domain | 360,000 tested, 0.67% active | inhibition, % at 15 µM | P49327 | recombinant FAS-TE, OMFH fluorogenic substrate, fluorescence endpoint | AID 602261;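 active means compounds whose normalised, plate-corrected inhibition of enzyme fluorescence in the single-dose primary screen is 50% or more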
FAS-TE conf – FAS thioesterase (human) inhibition, confirmation. AID 624325. 2,300 tested, 45% active. shares compounds with FAS-TE inh. inhibition, % at 15 µM. recombinant FAS-TE, OMFH fluorogenic substrate, fluorescence;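 active means compounds inhibiting the enzyme by at least 50% at 15 µM in any one of the replicates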
Each line names hits and unclear results; the compound was inactive in the other large screens (follow-up assays come after a bar, where shown).

C1=C(c2ccccc2)Nc2ccccc2N=C1c1ccccc1	none
COc1ccc(-c2csc(C)n2)cc1OC	none
Cc1ccc(-n2c(SCC(=O)O)nc3sc4c(c3c2=O)CCCC4)cc1	none
CCOC(=O)c1c(NC(=O)CSc2nnc(-c3ccccc3)n2CC)sc(C(C)=O)c1C	FAS-TE inh 51 | FAS-TE conf inactive
O=C(OCc1ccc([N+](=O)[O-])cc1)c1cc([N+](=O)[O-])ccc1N1CCOCC1	FAS-TE inh 80 | FAS-TE conf 76
CC(=O)OC[C@@H]1CN(Cc2ccccc2)C[C@H](n2cnc3c(NCC(C)C)ncnc32)O1	none (no result: CRFBP-R2 agonist, CRFR2-BP antag, PfG6PD inh)
Cc1sc(NC(=O)c2ccco2)c(C(Nc2ccccn2)c2ccccc2)c1C (stereo unspecified)	FAS-TE inh 60 | FAS-TE conf inactive
CN(C)c1ccc(C(CNC(=O)c2ccco2)N2CCCC2)cc1 (stereo unspecified)	none
C=CCNC(=O)c1onc(CSc2cc(C)ccc2C)c1C(=O)O	none
NC(=O)C(C1=CCCCC1)c1ccccc1 (stereo unspecified)	none
COc1ccccc1N/N=C/c1c(CO)cnc(C)c1O	none
CCCSc1cc(NCCOC(=O)CCC)c([N+](=O)[O-])c2nonc12	FAS-TE inh 51 | FAS-TE conf 58
COc1ccc(/C=C(\NC(=O)c2ccc(OC)cc2)C(=O)NC(CCSC)C(=O)O)cc1 (stereo unspecified)	none
Cc1ccc(N2C(=O)C3CC(c4ccccc4)=C4C5C=CC(C6C(=O)N(c7ccc(C)cc7C)C(=O)C56)C4C3C2=O)c(C)c1 (stereo unspecified)	FAS-TE inh 100 | FAS-TE conf 44
O=C(O)c1cccc2c1C(=O)c1ccccc1-2	none
Cc1c([N+](=O)[O-])cc(S(=O)(=O)Nc2ccc(-c3ccc(N4CCCC4)nn3)cc2)cc1[N+](=O)[O-]	FAS-TE inh 87 | FAS-TE conf 90
O=C(NNc1nc(-c2ccccc2)c2cc(Br)ccc2n1)c1ccc(S(=O)(=O)N2CCCCC2)cc1	FAS-TE inh 73.8 | FAS-TE conf inactive
COc1ccc(CNC(=O)CC2C[C@H](C(=O)N3CCOCC3)[C@@]3(CCC4CCCC4)c4[nH]c5ccccc5c4CCN3C2=O)cc1OC (stereo partly specified)	FAS-TE inh 77.2 | FAS-TE conf 87.9
Cc1noc(C)c1S(=O)(=O)N(C)C[C@@H]1OCc2cn(nn2)CCCC(=O)N([C@@H](C)CO)C[C@H]1C	none
Cc1nn(CC(=O)N2CCc3ccccc3C2)c(C)c1Cl	none
CCOc1ccccc1N(C)C(=O)CCS(=O)(=O)c1ccc2c(c1)NC(=O)CO2	none
CN(CC(=O)NCCCc1ccccc1)S(=O)(=O)c1ccc(Br)cc1	none
CCCCC[C@@H]1[C@H]2[C@H]3C(=O)N(c4ccccc4)C(=O)[C@H]3CC(=O)[C@H]2[C@H](c2ccccc2)N1S(=O)(=O)c1ccc(C)cc1	FAS-TE inh 59 (no result: CRFBP-R2 agonist, CRFR2-BP antag, PfG6PD inh) | FAS-TE conf inactive
CC(C)(C)OC(=O)N1CCC(c2cc(=O)n3[nH]c(-c4ccc(Cl)cc4)cc3n2)CC1	none
CC1(C(=O)NS(=O)(=O)C2CC2)CCCN(C(=O)c2ccc3c(c2)OCO3)C1 (stereo unspecified)	none (no result: CRFBP-R2 agonist, CRFR2-BP antag, PfG6PD inh)
O=C(Cn1cnc2ccccc2c1=O)NCCC(=O)Nc1ccc(F)cc1	none
COc1cc(OC)c(N(C)C(=O)c2cc3c(s2)-c2ccccc2S(=O)(=O)C3)cc1Cl	FAS-TE inh 54 | FAS-TE conf inactive
CCCCN(C=O)c1c(CC)nc2c(OCc3ccc(Cl)cc3Cl)cccn12	FAS-TE inh 55 (no result: CRFBP-R2 agonist, CRFR2-BP antag, PfG6PD inh) | FAS-TE conf 61
Cn1cc([N+](=O)[O-])c(C(=O)Nc2ccc(C3CCCCC3)cc2)n1	FAS-TE inh 51.8 | FAS-TE conf inactive
CC(C)Cn1c(O)c(N=NC(=O)c2cccc(S(=O)(=O)N3CCCCC3)c2)c2ccccc21	FAS-TE inh 58 | FAS-TE conf inactive
Cc1c(Br)c([N+](=O)[O-])nn1CC(=O)Nc1ccc(C(C)C)cc1	FAS-TE inh 73 | FAS-TE conf 59
Cc1ccc(Cl)cc1N1CCN(C(=O)C2CCN(S(=O)(=O)c3cccnc3)CC2)CC1	aDG glyco up 7.5, FAS-TE inh 50.0 | FAS-TE conf inactive
Cc1cc(C)nc(/N=C(\N)Nc2cc([N+](=O)[O-])ccc2C)n1	none
Cc1cc(=O)n2nc(N3CCC(C(=O)NCc4ccccc4Cl)CC3)sc2n1	none
COc1ccccc1NC(=O)c1ccccc1S(=O)(=O)c1ccc([N+](=O)[O-])cc1	FAS-TE inh 54 | FAS-TE conf 63
O=C(OCc1ccc([N+](=O)[O-])cc1)C1CCN(S(=O)(=O)c2ccccc2)CC1	FAS-TE inh 60.3 | FAS-TE conf 60.4
O=C1OCCN1c1c(-c2ccccc2)c(-c2cccs2)nc2c(-c3ccccc3)cccc12	FAS-TE inh 52 | FAS-TE conf inactive
CC(Cc1ccccc1)=NNS(=O)(=O)c1ccc([N+](=O)[O-])cc1	FAS-TE inh 59.5 | FAS-TE conf 66.0
CCN(C(=O)COC(=O)c1ccccc1Nc1ccccc1)c1c(N)n(Cc2ccccc2)c(=O)[nH]c1=O	FAS-TE inh 77 | FAS-TE conf inactive
CC1CCCC(C)N1C(=O)COC(=O)c1cc([N+](=O)[O-])ccc1N1CCOCC1 (stereo unspecified)	FAS-TE inh 62.9 | FAS-TE conf 73.6
Cc1ccc(S(=O)(=O)N2C[C@H]3[C@H]4C(=O)N(C5CCCCC5)C(=O)[C@H]4CC(=O)[C@H]3[C@@H]2c2ccccc2Cl)cc1	FAS-TE inh 62 (no result: CRFBP-R2 agonist, CRFR2-BP antag, PfG6PD inh) | FAS-TE conf inactive
CCOc1ccc(S(=O)(=O)N(C)CC(=O)NCc2ccco2)cc1	none
O=C(COc1cccc(Cl)c1)Nc1nc(-c2ccc(S(=O)(=O)N3CCOCC3)cc2)cs1	FAS-TE inh 66 | FAS-TE conf 23
CCN(c1ccccc1)S(=O)(=O)c1ccc(NC(=O)c2nc(S(C)(=O)=O)ncc2Cl)cc1	FAS-TE inh 58 | FAS-TE conf 61
O=C(N/N=C/c1sc(N2CCOCC2)nc1-c1ccccc1)c1ccccc1Cl	none
CCOC(=O)N1CCN(C(=O)c2ccc(Cn3c(=S)[nH]c4cc5c(cc4c3=O)OCO5)cc2)CC1	none
CCn1c2ccccc2c2cc(NC(=O)COC(=O)c3cc(OC)c(OC)cc3OC)ccc21	FAS-TE inh 64 | FAS-TE conf inactive
COc1ccccc1/C=N/n1c(N)c(C(=O)NC2CCCCC2)c2nc3ccccc3nc21	none

Screening results: PubChem BioAssay, Sanford-Burnham Center for Chemical Genomics
